# Assay results published in PubChem BioAssay AID720541 (National Center for Advancing Translational Sciences (NCATS), 2013).
# Out of some 1,300 compounds screened, about 420 (32%) were called active. Another 32% or so got no clear call; they are omitted. This is one part of the list. Values without a mark were called inactive. The call rests on the fitted dose curve; in most records, active means well fitted inhibition curve with a large enough effect; inconclusive means small, poorly fitted or top-dose-only effect; inactive means no such curve, though single readings can be large or run the other way.
# Target: C-terminal-binding protein 1 (Homo sapiens) (UniProt Q13363)
# Test: qHTS for Inhibitors of the Phosphatase Activity of Eya2: Carboxyl-terminal binding protein (CtBP) Counterscreen for Cherry-picked Compounds; further: nearly all actives have a fitted effect of over 65% in size
# Conditions: purified protein-protein binding, AlphaScreen, 3 h; series mostly up to 46.1 µM; activity change, negative = inhibition: at the top concentration
# Summary of the method: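 AlphaScreen using 25 nM GST-E1A with 25 nM CtBP-6xHIS; compounds at 2.5 nM–46 uM final, 2 h at room temperature, then donor/acceptor beads (20 ug/mL) for 1 h in the dark. Signal normalized to E1A peptide inhibitor (maximum inhibition) and DMSO.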
# On the % scale 0 is the no-effect control and ±100 the full control effect; potency means the concentration at half of the fitted maximal effect.
SMILES,"activity change, negative = inhibition [%]",Potency
COc1cc(CNCc2ccc(OC)cc2OC)cc(OC)c1,3.5,–
O=C(NN=C1CCCC1)c1[nH]c2ccc(Br)cc2c1-c1ccccc1,-4.82,–
Cc1ccc(Nc2nc(-c3cccnc3)nc3ccccc23)cc1,-23.4,–
CCOC(=O)Cc1nnc(NC(=O)CSc2nnc3c(n2)[nH]c2ccccc23)s1,–,15.1 µM (active)
CCCc1ccc(C#N)c(SC2CC(=O)N(c3ccc(OC)cc3)C2=O)n1 (stereo unspecified),-12.5,–
COc1cc(C=NO)nc(-c2ccccn2)c1,–,1.07 µM (active)
O=C(Cn1c(C(=O)N2CCc3ccccc3C2)cc2sccc21)c1ccccc1,-15.2,–
Cc1ccc(C(=O)Oc2ccc(N3C(=O)CCC3=O)c(C)c2)cc1,-13.3,–
COc1ccc(OC)c(Nc2nc(-c3sc(N)nc3C)cs2)c1,–,8.49 µM (active)
CN(Cc1ccccc1F)c1nc(-c2cccnc2)nc2ccccc12,-15.7,–
CCN(Cc1cccc(S(=O)(=O)O)c1)c1ccc(C(=C2C=CC(=[N+](CC)Cc3cccc(S(=O)(=O)O)c3)C=C2)c2ccccc2S(=O)(=O)[O-])cc1,–,12 µM (active)
CN(C)c1ccc(/C=C2\C=Cc3ccccc32)c(Cl)c1,–,8.49 µM (active)
Cn1ccc2c(N3CCCC3)cc3c(c21)C1CCC3C1 (stereo unspecified),–,15.1 µM (active)
COc1ccc(NC(=O)CSc2ccc(-c3ccccn3)nn2)cc1OC,–,3.79 µM (active)
O=C(O)CCCCCNS(=O)(=O)c1cccc2c1C(=O)c1ccccc1C2=O,–,5.36 µM (active)
CCC(C)c1ccc2oc(-c3ccc(NC(=O)c4ncn[nH]4)cc3)nc2c1 (stereo unspecified),–,13.5 µM (active)
CCn1c(C)cc(/C=C2/SC(=O)N(C(C)C(=O)OC)C2=O)c1C (stereo unspecified),-12.7,–
NC(=O)c1nn2c(C(F)(F)F)cc(-c3ccccc3)nc2c1Br,–,10.7 µM (active)
Nn1c(SCC(=O)Nc2ccc3c(c2)OCCO3)nnc1-c1ccccn1,–,15.1 µM (active)
CSCCC(=O)Nc1nc(-c2ccccn2)cs1,–,12 µM (active)
CC(=O)Nc1ccc(OC(=O)c2cc3cc(Br)ccc3oc2=O)cc1,–,6.75 µM (active)
CNC(=O)c1ccc(Nc2nnc(-c3ccc(C(N)=O)cc3)c3ccccc23)cc1,–,6.75 µM (active)
CC1CCCCC1Nc1nc2ccc(Cl)cc2n2cnnc12 (stereo unspecified),-14.8,–
NNC(=O)c1nc[nH]c1C(=O)Nc1ccccn1,–,8.49 µM (active)
CCOc1ccc(Nc2nc(N)nc(CN(C)C3CCCCC3)n2)cc1,-16.8,–
Cc1[nH]n(-c2cccc3ccccc23)c(=O)c1C=Nc1ccc2[nH]c(=O)[nH]c2c1,–,7.57 µM (active)
